{"source": "PubChem BioAssay (NCI)", "note": "Compounds without any hit were thinned out: in the full panel of roughly 83,000, 20% have a hit.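 Values shown are percent growth following 48 h exposure of cells in 96-well plates to a single concentration of compound; below 10 was considered active.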 Values without a mark were called inactive. Activity calls are given as the source filed them."}
{"tested_on": "SW-620 colon", "test": "NCI-60 one-dose screen, 48 h (100 = growth as untreated, 0 = no growth, -100 = all killed)", "details": "10 µM unless noted"}
{"compound": "COC(=O)[C@@H](NC(=O)[C@@H](OC)[C@@H]1Cc2cc3cc(OC4CC(OC5CC(O)C(O)C(C)O5)C(O)C(C)O4)c(C)c(O)c3c(O)c2C(=O)[C@H]1OC1CC(OC2CC(OC3CC(C)(O)C(O)C(C)O3)C(O)C(C)O2)C(O)C(C)O1)C(C)C", "note": "(some centres undefined)", "growth": "16.6%"}
{"compound": "Nc1c2c(c(O)c3c1=C(CO)C=N3)=NCCS2=O", "note": "(centres undefined)", "growth": "-18% (active)"}
{"compound": "C=CC[n+]1c(/C=C2\\Sc3ccccc3N2C)sc(-c2ccccc2)c1-c1ccccc1", "growth": "22.1%"}
{"compound": "CC1(C=O)NC(=O)NC1=O", "note": "(centres undefined)", "growth": "101%"}
{"compound": "COc1cc2c3c(c1)nc(C)n3CCC2", "growth": "107%"}
{"compound": "COc1cc2c(Oc3ccc4[nH]c(C)cc4c3F)ncnc2cc1OCCCN1CCCC1", "growth": "102%"}
{"compound": "CCc1nc2cc(/C=C/C(=O)NO)c(F)cc2c(=O)n1CCc1ccccc1", "growth": "18.4%"}
{"compound": "CCc1cc2c(c3ccc(C(=O)CBr)cc13)CCCC2", "growth": "111%"}
{"compound": "COc1cc(F)c(F)c(Nc2ccc(I)cc2F)c1NS(=O)(=O)C1(C[C@H](O)CO)CC1", "growth": "19.3%"}
{"compound": "C=CC(=O)Nc1cc2c(Nc3ccc(F)c(Cl)c3)ncnc2cc1C#CC(C)(C)N1CCN(C)CC1", "growth": "-78% (active)"}
{"compound": "CN1CC[C@H](c2c(O)cc(O)c3c(=O)cc(-c4ccccc4Cl)oc23)[C@H](O)C1", "growth": "0.889% (active)"}
{"compound": "COc1cc2ncnc(Nc3ccc(F)c(Cl)c3)c2cc1NC(=O)/C=C/CN1CCCCC1", "growth": "-78.4% (active)"}
{"compound": "O=C(c1ccccc1)C(c1ccccc1)N1CCOCC1", "note": "(centres undefined)", "growth": "103%"}
{"compound": "COc1ccc(CCCc2c3[n+](cc4c(OC)c(OC)ccc24)CCc2cc4c(cc2-3)OCO4)cc1", "growth": "68.9%"}
{"compound": "CCn1c(-c2nonc2N)nc2c(C#CC(C)(C)O)ncc(OC[C@H]3CCCNC3)c21", "growth": "46.1%"}
{"compound": "COc1ccc(C2CC(=O)c3c(O)c(OC)c(OC)c(OC)c3O2)cc1O", "note": "(centres undefined)", "growth": "20.2%"}
{"compound": "NC1(c2ccc(-c3nc4ccn5c(=O)[nH]nc5c4cc3-c3ccccc3)cc2)CCC1", "growth": "55%"}
{"compound": "CCc1nc(C(N)=O)c(Nc2ccc(N3CCC(N4CCN(C)CC4)CC3)c(OC)c2)nc1NC1CCOCC1", "growth": "3.96% (active)"}
{"compound": "CC(C)(C)c1ccc(Cn2cc(CSc3nc4ccccc4s3)nn2)cc1", "growth": "97.3%"}
{"compound": "COCC(=O)NC/C=C/c1ccc2ncnc(Nc3ccc(Oc4ccc(C)nc4)c(C)c3)c2c1", "growth": "47.9%"}
{"compound": "COc1ccc(-n2c(=O)c3ccccc3n(Cc3ccc(C(=O)NO)cc3)c2=O)cc1", "growth": "-27.3% (active)"}
{"compound": "CC(=O)C(C(C)=O)C(c1ccccc1)C(C(C)=O)C(C)=O", "growth": "110%"}
{"compound": "Cc1cc2c(F)c(Oc3ncnn4cc(OC[C@@H](C)OC(=O)[C@H](C)N)c(C)c34)ccc2[nH]1", "growth": "20.3%"}
{"compound": "O=C(Cn1cncn1)Nc1ccc(-c2nc3ccccc3s2)cc1", "growth": "106%"}
{"compound": "COc1ccc(-c2cc3c(C)nc(N)nc3n(C3CCC(OCCO)CC3)c2=O)cn1", "note": "(centres undefined)", "growth": "7.56% (active)"}
{"compound": "COc1cc(OC)c(/C=C/S(=O)(=O)Cc2ccc(OC)c(NCC(=O)O)c2)c(OC)c1", "growth": "24.5%"}
{"compound": "C=CC(=O)N(C)[C@H]1C[C@H]2OC(C)(C1OC)n1c3ccccc3c3c4c(c5c6ccccc6n2c5c31)C(=O)NC4", "note": "(some centres undefined)", "growth": "10.3%"}
{"compound": "O=C1C=CC2(NN=C(c3ccccc3)N2c2cccc(Cl)c2)c2cccc(O)c21", "note": "(centres undefined)", "growth": "82%"}
{"compound": "COC(=O)[C@@H](OC)[C@@H]1Cc2cc3cc(OC4CC(OC5CC(O)C(O)C(C)O5)C(O)C(C)O4)c(C)c(O)c3c(O)c2C(=O)[C@H]1OC1CC(OC2CC(OC3CC(C)(O)C(O)C(C)O3)C(O)C(C)O2)C(O)C(C)O1", "note": "(some centres undefined)", "growth": "8.04% (active)"}
{"compound": "O=C(O)c1ccc(Nc2ncc3c(n2)-c2ccc(Cl)cc2C(c2c(F)cccc2F)=NC3)cc1", "growth": "35.4%"}
{"compound": "CC(C)Nc1cc(-c2c[nH]c(C(=O)N[C@H](CO)c3cccc(Cl)c3)c2)c(Cl)cn1", "growth": "20.6%"}
{"compound": "CCN(CC)CCNC(=O)c1c(C)[nH]c(/C=C2\\C(=O)Nc3ccc(F)cc32)c1C", "growth": "-2.88% (active)"}
{"compound": "COc1cccc2cc(-c3nc(C4CCC(C(=O)O)CC4)n4ncnc(N)c34)[nH]c12", "note": "(centres undefined)", "growth": "14.4%"}
{"compound": "O=C(c1ccc(/C=C/c2n[nH]c3ccccc23)cc1)N1CCNCC1", "growth": "11.7%"}
{"compound": "COc1cc(-c2nc(C(=O)NCC(=O)O)nn2-c2ccc(Cl)cc2)cc(OC)c1OC", "growth": "108%"}
{"compound": "CC1CCC(n2cnc3c(Cl)ncnc32)O1", "note": "(centres undefined)", "growth": "106%"}
{"compound": "N#Cc1cc2[nH]c3ccc(OC(F)(F)F)cc3c2oc1=O", "growth": "71.6%"}
{"compound": "COc1ccc(-c2cnc(-c3ccc(Cl)cc3)[nH]2)cc1OC", "growth": "95.9%"}
{"compound": "COc1ccc2c(CCCCC(c3ccccc3)c3ccccc3)c3[n+](cc2c1OC)CCc1cc2c(cc1-3)OCO2", "growth": "-76.9% (active)"}
